# The sample as a whole holds a higher share of the strongest signals than the screen did.
# Columns and labels:
# Assay in all cases: glycan array binding signal (z-score within array); higher = stronger binding
# Conditions in all cases: glycan notation: IUPAC condensed, linker removed
# [1] = biological target: GlcNAc(b1-3)Gal(b1-4)GlcNAc(b1-3)Gal(b1-4)GlcNAc(b1-3)Gal(b1-4)GlcNAc(b1-2)Man(a1-3)[GlcNAc(b1-3)Gal(b1-4)GlcNAc(b1-3)Gal(b1-4)GlcNAc(b1-3)Gal(b1-4)GlcNAc(b1-2)Man(a1-6)]Man(b1-4)GlcNAc(b1-4)[Fuc(a1-6)]GlcNAc
# In short: (§1)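 Columns mapping to the same glycan were averaged after glycan names were converted to IUPAC-condensed notation. The data come from 3228 arrays in the Consortium for Functional Glycomics database, limited to those with an available protein sequence. Binding is reported as a within-array Z-score averaged across arrays of one protein sequence and across linkers.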
# [2] = biological target: GlcNAc(b1-3)Gal(b1-4)GlcNAc(b1-3)Gal(b1-4)GlcNAc(b1-3)Gal(b1-4)GlcNAc(b1-3)Gal(b1-4)GlcNAc(b1-2)Man(a1-3)[GlcNAc(b1-3)Gal(b1-4)GlcNAc(b1-3)Gal(b1-4)GlcNAc(b1-3)Gal(b1-4)GlcNAc(b1-3)Gal(b1-4)GlcNAc(b1-2)Man(a1-6)]Man(b1-4)GlcNAc(b1-4)GlcNAc
# In short: as §1
# [3] = biological target: GlcNAc(b1-3)Gal(b1-4)GlcNAc(b1-3)Gal(b1-4)GlcNAc(b1-3)GalNAc
# In short: as §1
# [4] = biological target: Man(a1-2)Man(a1-2)Man(a1-6)[Man(a1-3)]Man
# In short: as §1
# [5] = biological target: Man(a1-2)Man(a1-3)Man
# In short: as §1
# [6] = biological target: Man(a1-2)Man(a1-3)[Man(a1-2)Man(a1-6)]Man
# In short: as §1
# [7] = biological target: Man(a1-2)Man(a1-3)[Man(a1-2)Man(a1-6)]Man(a1-6)[Man(a1-2)Man(a1-2)Man(a1-3)]Man
# In short: as §1
# [8] = biological target: Man(a1-2)Man(a1-3)[Man(a1-2)Man(a1-6)]Man(a1-6)[Man(a1-2)Man(a1-2)Man(a1-3)]Man(b1-4)GlcNAc(b1-4)GlcNAc
# In short: as §1
# [9] = biological target: Man(a1-2)Man(a1-3)[Man(a1-6)]Man(a1-6)[Man(a1-2)Man(a1-3)]Man(b1-4)GlcNAc(b1-4)GlcNAc
# In short: as §1
# [10] = biological target: Man(a1-2)Man(a1-6)[Man(a1-3)]Man(a1-6)[Man(a1-2)Man(a1-2)Man(a1-3)]Man
# In short: as §1
# [11] = biological target: Man(a1-2)Man(a1-6)[Man(a1-3)]Man(a1-6)[Man(a1-2)Man(a1-2)Man(a1-3)]Man(b1-4)GlcNAc(b1-4)GlcNAc
# In short: as §1
# [12] = biological target: Man(a1-3)[Man(a1-6)]Man(a1-6)[Man(a1-2)Man(a1-3)]Man(b1-4)GlcNAc(b1-4)GlcNAc
# In short: as §1
# [13] = biological target: Man(a1-3)[Man(a1-6)]Man(b1-4)GlcNAc(b1-4)GlcNAc
# In short: as §1
# [14] = biological target: Man(a1-3)[Man(a1-6)]Man(b1-4)GlcNAc(b1-4)[Fuc(a1-6)]GlcNAc
# In short: as §1
# [15] = biological target: Neu5Ac(a2-3)Gal(b1-3)GalNAc6S
# In short: as §1
# [16] = biological target: Neu5Ac(a2-3)Gal(b1-3)GlcNAc(b1-6)GalNAc
# In short: as §1
# [17] = biological target: Neu5Ac(a2-3)Gal(b1-3)[GlcNAc(b1-6)]GalNAc
# In short: as §1
# [18] = biological target: Neu5Ac(a2-3)Gal(b1-3)]Neu5Ac(a2-3)Gal(b1-4)]GlcNAc
# In short: as §1
# [19] = biological target: Neu5Ac(a2-3)Gal(b1-4)GlcNAc(b1-2)[Neu5Ac(a2-3)Gal(b1-4)GlcNAc(b1-4)]Man(a1-3)[GlcNAc(b1-4)][Neu5Ac(a2-3)Gal(b1-4)GlcNAc(b1-4)Man(a1-6)]Man(b1-4)GlcNAc(b1-4)GlcNAc
# In short: as §1
# [20] = biological target: Neu5Ac(a2-3)Gal(b1-4)GlcNAc(b1-3)Gal(b1-4)GlcNAc(b1-2)Man(a1-3)[Neu5Ac(a2-3)Gal(b1-4)GlcNAc(b1-3)Gal(b1-4)GlcNAc(b1-2)Man(a1-6)]Man(b1-4)GlcNAc(b1-4)GlcNAc
# In short: as §1
# [21] = biological target: Neu5Ac(a2-3)[GalNAc(b1-4)]Gal(b1-4)Glc
# In short: as §1
# [22] = biological target: Neu5Ac(a2-3)[GalNAc(b1-4)]Gal(b1-4)GlcNAc
# In short: as §1
# [23] = biological target: Neu5Ac(a2-6)Gal(b1-4)GlcNAc(b1-2)Man(a1-6)[Man(a1-3)]Man(b1-4)GlcNAc(b1-4)GlcNAc
# In short: as §1
# [24] = biological target: Neu5Ac(a2-6)Gal(b1-4)GlcNAc(b1-3)Gal(b1-4)GlcNAc
# In short: as §1
# [25] = biological target: Neu5Ac(a2-6)Gal(b1-4)GlcNAc(b1-3)Gal(b1-4)GlcNAc(b1-3)GalNAc
# In short: as §1
# [26] = biological target: Neu5Ac(a2-6)Gal(b1-4)GlcNAc(b1-3)Gal(b1-4)GlcNAc(b1-3)[Neu5Ac(a2-6)Gal(b1-4)GlcNAc(b1-3)Gal(b1-4)GlcNAc(b1-6)]GalNAc
# In short: as §1
# [27] = biological target: Neu5Ac(a2-6)GalNAc
# In short: as §1
# [28] = biological target: Neu5Ac(a2-6)GalNAc(b1-4)GlcNAc
# In short: as §1
# [29] = biological target: Neu5Ac(a2-8)Neu5Ac(a2-3)Gal(b1-3)GalNAc(b1-4)[Neu5Ac(a2-3)]Gal(b1-4)Glc
# In short: as §1
# [30] = biological target: Neu5Ac(a2-8)Neu5Ac(a2-8)Neu5Ac(a2-3)Gal(b1-4)Glc
# In short: as §1
binder,measurement,setting,value
Banana lectin (Musa acuminata) (protein) MNGAIKVGAWGGNGGSAFDMGPAYRIISVKIFSGDVVDGVDVTFTYYGKTETRHYGGSGGTPHEIVLQEGEYLVGMAGEVANYHGAVVLGKLGFSTNKKAYGPFGNTGGTPFSLPIAAGKISGFFGRGGKFLDAIGVYLEPLEHHHHHH,glycan array binding signal (z-score),[1],-0.122
same,glycan array binding signal (z-score),[2],-0.165
same,glycan array binding signal (z-score),[3],-0.184
same,glycan array binding signal (z-score),[4],6.19
same,glycan array binding signal (z-score),[5],2.25
same,glycan array binding signal (z-score),[6],4.51
same,glycan array binding signal (z-score),[7],5.96
same,glycan array binding signal (z-score),[8],2.62
same,glycan array binding signal (z-score),[9],8.11
same,glycan array binding signal (z-score),[10],3.34
same,glycan array binding signal (z-score),[11],6.29
same,glycan array binding signal (z-score),[12],13.1
same,glycan array binding signal (z-score),[13],4.01
same,glycan array binding signal (z-score),[14],2.88
same,glycan array binding signal (z-score),[15],-0.237
same,glycan array binding signal (z-score),[16],-0.288
same,glycan array binding signal (z-score),[17],-0.214
same,glycan array binding signal (z-score),[18],-0.223
same,glycan array binding signal (z-score),[19],-0.225
same,glycan array binding signal (z-score),[20],-0.167
same,glycan array binding signal (z-score),[21],-0.132
same,glycan array binding signal (z-score),[22],-0.169
same,glycan array binding signal (z-score),[23],3.56
same,glycan array binding signal (z-score),[24],-0.226
same,glycan array binding signal (z-score),[25],-0.223
same,glycan array binding signal (z-score),[26],-0.161
same,glycan array binding signal (z-score),[27],-0.204
same,glycan array binding signal (z-score),[28],-0.221
same,glycan array binding signal (z-score),[29],-0.192
same,glycan array binding signal (z-score),[30],-0.139

# From the supplement of paper PMC8728848
